Source: PubChem BioAssay (EPA / NIEHS)
Activity calls are given as the source filed them. Rule for the calls: active = hit-call score of the fitted dose curve at least 0.9, where 1 is the maximum; inactive = score below 0.9.

Experiments:
[1] = read-out: Vascular endothelial growth factor receptor 2 (Homo sapiens) (UniProt P35968); assay: BSK_4H_VEGFRII: BioMAP Diversity Plus: 4H Assay for Vascular endothelial growth factor receptor 2 (VEGFR2) Biomarker Activity (AID 2283031); conditions: primary human endothelial cells (HUVEC); actives raise or lower the signal
How it was run: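 Primary human umbilical vein endothelial cells in the BioMAP 4H system were dosed with test chemical, and 24 h later VEGFRII was measured by ELISA. Activity was fitted bidirectionally against DMSO as negative control and baseline.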

[2] = read-out: Vascular cell adhesion molecule 1 (VCAM1), VCAM1 (gene 7412); assay: BSK_4H_VCAM1: BioMAP Diversity Plus: 4H Assay for Vascular cell adhesion molecule 1 (VCAM1) Biomarker Activity (AID 2283033); conditions: primary human endothelial cells (HUVEC); actives raise or lower the signal
How it was run: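 Primary human umbilical vein endothelial cells were exposed to chemicals for 24 h, after which VCAM-1 was quantified by ELISA. Responses were fitted bidirectionally against DMSO as negative control and activity baseline.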

[3] = read-out: Interferon-gamma inducible Protein 10 (IP10), CXCL10 (gene 3627); assay: BSK_BE3C_IP10: BioMAP Diversity Plus: BE3C Assay for Interferon-gamma inducible Protein 10 (IP10) Biomarker Activity (AID 2283034); conditions: primary human bronchial epithelial cells; actives raise or lower the signal
How it was run: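 Human primary bronchial epithelial cells were exposed to chemicals for 24 hours, after which IP-10 levels were measured by ELISA. Data were fitted bidirectionally against DMSO, which served as the negative control and activity baseline.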

[4] = read-out: Monokine induced gamma interferon (MIG), CXCL9 (gene 4283); assay: BSK_BE3C_MIG: BioMAP Diversity Plus: BE3C Assay for Monokine induced gamma interferon (MIG) Biomarker Activity (AID 2283035); conditions: primary human bronchial epithelial cells; actives raise or lower the signal
How it was run: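 Primary human bronchial epithelial cells treated for 24 h; MIG levels measured by ELISA, fitted bidirectionally versus DMSO. Parallel SRB total-protein staining assessed cytotoxicity.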

[5] = read-out: Transforming growth factor beta 1 (TGFb1), TGFB1 (gene 7040); assay: BSK_BE3C_TGFb1: BioMAP Diversity Plus: BE3C Assay for Transforming growth factor beta 1 (TGFb1) Biomarker Activity (AID 2283036); conditions: primary human bronchial epithelial cells; actives raise or lower the signal
How it was run: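 Human primary bronchial epithelial cells (BE3C system) were dosed with chemical and TGF-b1 levels measured by ELISA at 24 h. Activity was fitted bidirectionally relative to DMSO negative control as baseline.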

[6] = read-out: Plasminogen activator inhibitor-1 (PAI1), SERPINE1 (gene 5054); assay: BSK_BE3C_PAI1: BioMAP Diversity Plus: BE3C Assay for Plasminogen activator inhibitor-1 (PAI1) Biomarker Activity (AID 2283037); conditions: primary human bronchial epithelial cells; actives raise or lower the signal
How it was run: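 Human primary bronchial epithelial cells were exposed to chemical for 24 h, then PAI-1 was quantified by ELISA. Activity was fitted bidirectionally relative to the DMSO negative control baseline.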

[7] = read-out: urokinase plasminogen activator (uPA), PLAU (gene 5328); assay: BSK_BE3C_uPA: BioMAP Diversity Plus: BE3C Assay for urokinase plasminogen activator (uPA) Biomarker Activity (AID 2283038); conditions: primary human bronchial epithelial cells; actives raise or lower the signal
How it was run: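 Human primary bronchial epithelial cells were exposed to chemical for 24 h, then uPA levels were measured by ELISA. Responses were fitted bidirectionally against DMSO as negative control and baseline. Parallel SRB staining of total protein gauged overt cytotoxicity.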

[8] = read-out: Urokinase-type plasminogen activator receptor (uPAR), PLAUR (gene 5329); assay: BSK_BE3C_uPAR: BioMAP Diversity Plus: BE3C Assay for Urokinase-type plasminogen activator receptor (uPAR) Biomarker Activity (AID 2283039); conditions: primary human bronchial epithelial cells; actives raise or lower the signal
How it was run: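 Primary human bronchial epithelial cells were dosed with chemical and harvested 24 h later; uPAR was quantified by ELISA. Activity was fitted bidirectionally against DMSO as negative control and baseline.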

[9] = read-out: Interleukin-6 (IL6), IL6 (gene 3569); assay: BSK_CASM3C_IL6: BioMAP Diversity Plus: CASM3C Assay for Interleukin-6 (IL6) Biomarker Activity for (AID 2283040); conditions: primary human coronary artery smooth muscle cells; actives raise or lower the signal
[10] = read-out: Tissue plasminogen activator (tPA), PLAT (gene 5327); assay: BSK_BE3C_tPA: BioMAP Diversity Plus: BE3C Assay for Tissue plasminogen activator (tPA) Biomarker Activity (AID 2283041); conditions: primary human bronchial epithelial cells; actives raise or lower the signal
How it was run: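 Human primary bronchial epithelial cells were dosed with chemical and tPA biomarker levels measured by ELISA 24 hours later. Activity was fitted bidirectionally against DMSO as negative control and baseline.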

[11] = read-out: Interleukin-8 (IL8), CXCL8 (gene 3576); assay: BSK_CASM3C_IL8: BioMAP Diversity Plus: CASM3C Assay for Interleukin-8 (IL8) Biomarker Activity (AID 2283042); conditions: primary human coronary artery smooth muscle cells; actives raise or lower the signal;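 note: IL-8 protein level quantified by ELISA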
[12] = read-out: Human Leukocyte Antigen - DR isotype (HLADR), HLA-DRA (gene 3122); assay: BSK_CASM3C_HLADR: BioMAP Diversity Plus: CASM3C Assay for Human Leukocyte Antigen - DR isotype (HLADR) Biomarker Activity (AID 2283043); conditions: primary human coronary artery smooth muscle cells; actives raise or lower the signal;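 note: cell-surface HLA-DR protein level quantified by ELISA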
[13] = read-out: Macrophage colony-stimulating factor (MCSF), CSF1 (gene 1435); assay: BSK_CASM3C_MCSF: BioMAP Diversity Plus: CASM3C Assay for Macrophage colony-stimulating factor (MCSF) Biomarker Activity (AID 2283044); conditions: primary human coronary artery smooth muscle cells; actives raise or lower the signal;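 note: M-CSF protein amount quantified by ELISA after 24 h exposure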
[14] = read-out: Low-density lipoprotein receptor (LDLR), LDLR (gene 3949); assay: BSK_CASM3C_LDLR: BioMAP Diversity Plus: CASM3C Assay for Low-density lipoprotein receptor (LDLR) Biomarker Activity (AID 2283045); conditions: primary human coronary artery smooth muscle cells; actives raise or lower the signal;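 note: LDLR protein level on the cell surface quantified by ELISA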
[15] = read-out: Monocyte Chemoattractant Protein-1 (MCP1), CCL2 (gene 6347); assay: BSK_CASM3C_MCP1: BioMAP Diversity Plus: CASM3C Assay for Monocyte Chemoattractant Protein-1 (MCP1) Biomarker Activity (AID 2283046); conditions: primary human coronary artery smooth muscle cells; actives raise or lower the signal;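 note: MCP-1 level quantified by ELISA 24 h after dosing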
[16] = BSK_CASM3C_Proliferation: Cell Proliferation Assessment in the BioMAP Diversity Plus: CASM3C Assay (AID 2283047); conditions: primary human coronary artery smooth muscle cells;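 note: sulforhodamine B total protein stain as relative cell number at 560 nm; sub-confluent cells exposed 48 h before staining; fitted both ways against DMSO so gain or loss of cell number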
[17] = read-out: Monokine induced gamma interferon (MIG), CXCL9 (gene 4283); assay: BSK_CASM3C_MIG: BioMAP Diversity Plus: CASM3C Assay for Monokine induced gamma interferon (MIG) Biomarker Activity (AID 2283048); conditions: primary human coronary artery smooth muscle cells; actives raise or lower the signal
[18] = read-out: serum amyloid A (SAA), SAA1 (gene 6288); assay: BSK_CASM3C_SAA: BioMAP Diversity Plus: CASM3C Assay for serum amyloid A (SAA) Biomarker Activity (AID 2283049); conditions: primary human coronary artery smooth muscle cells; actives raise or lower the signal;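 note: SAA protein level quantified by ELISA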
[19] = BSK_CASM3C_SRB: Viability Assessment in the BioMAP Diversity Plus: CASM3C Assay (AID 2283050); conditions: primary human coronary artery smooth muscle cells;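 note: total protein by SRB staining as cytotoxicity measure in parallel cultures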

Measured: AC50

CCO[Si](CCCNC(N)=O)(OCC)OCC
inactive: all assays above

NC(=O)c1nc(-c2cccc(-c3cc(F)ccc3OCC(F)(F)C(F)(F)F)c2)n[nH]1
inactive: [1] | [9] | [11] | [13] | [14] | [15] | [17] | [18] | [19]
active: [2] 38.2 µM | [3] 35.9 µM | [4] 37.5 µM | [5] 33 µM | [6] 35.1 µM | [7] 37.7 µM | [8] 35.3 µM | [10] 27.5 µM | [12] 28.7 µM | [16] 31.4 µM

O=c1[nH]sc2ccccc12
active: [2] 7.17 µM | [3] 28 µM | [4] 32.3 µM | [5] 20 µM | [6] 37.2 µM | [7] 33.6 µM | [8] 35 µM | [9] 8.69 µM | [10] 11 µM | [11] 14.6 µM | [12] 5.36 µM | [13] 14.9 µM | [14] 12.7 µM | [15] 13.1 µM | [16] 1.89 µM | [17] 10.7 µM | [18] 20.4 µM | [19] 17.3 µM
inactive: [1]

CCCCCCCC[Si](OCC)(OCC)OCC
active: [2] 21.6 µM | [3] 26.3 µM | [16] 35.4 µM
inactive: all other assays above

CC(O)CC(C)(C)O (configuration not stated)
inactive: all assays above

CCCOC(=O)c1cc(O)c(O)c(O)c1
active: [2] 2.01 µM | [16] 6.82 µM
inactive: all other assays above

CC1(C)NC(=O)N(c2ccc([N+](=O)[O-])c(C(F)(F)F)c2)C1=O
active: [13] 11.8 µM | [16] 11.8 µM
inactive: all other assays above

c1ccc2n[nH]nc2c1
inactive: all assays above
